Screening data (PubChem)
Hits are enriched below; roughly 4.6% of the tested compounds scored in any of these assays.
D1 ag = human D1 receptor agonism; P21728; HEK293 T-REx D1 cells, calcium flux, agonist mode; activation, % at 2 µM; 360,000 tested, 1% active; AID 504660; also: 0% is about no effect
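Inducible HEK293 T-REx D1 cells, force-coupled to calcium signalling, were plated at 4000 cells/well with tetracycline and held overnight at 30 C. After no-wash calcium dye loading, compound-evoked calcium rise over 180 s flagged agonists.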
TRHR ag = TRH receptor (human) agonism; TRHR cells, calcium flux fluo-8, FDSS agonist mode; 360,000 tested, 0.18% active; P34981; activation, % at 2 µM; AID 493084; also: 0% is about no effect
Target sequence (P34981 whole entry, looked up): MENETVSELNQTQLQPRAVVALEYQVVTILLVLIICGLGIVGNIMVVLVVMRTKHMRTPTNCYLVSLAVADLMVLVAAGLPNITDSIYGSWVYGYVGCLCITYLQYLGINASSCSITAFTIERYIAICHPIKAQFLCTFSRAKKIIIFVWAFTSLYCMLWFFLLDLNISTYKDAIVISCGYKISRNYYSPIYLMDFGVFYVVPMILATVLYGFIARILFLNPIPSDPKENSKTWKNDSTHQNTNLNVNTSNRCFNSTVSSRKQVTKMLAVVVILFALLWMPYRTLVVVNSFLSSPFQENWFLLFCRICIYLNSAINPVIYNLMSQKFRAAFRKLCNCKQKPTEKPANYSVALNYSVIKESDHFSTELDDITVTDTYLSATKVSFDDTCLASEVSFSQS
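Read-out: compound-evoked intracellular calcium rise in TRHR cells, fluo-8 dye, kinetic FDSS fluorescence at 1 s/cycle following a 10-cycle baseline. Cells cultured overnight before dye loading (30 min–1.5 h, RT).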
TRHR PAM = allosterically enhances the human TRH receptor. 360,000 tested, 0.66% active. enhancement, % at 2 µM. P34981. TRHR cells, fluo-8 calcium fluorescence, EC20 TRH enhancement. AID 493056; in the data active = enhancement above about 30%; also: 0% is about no effect
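TRHR-expressing cells loaded with fluo-8 calcium dye were read kinetically (ex 480/em 530) during compound addition, then stimulated with an EC20 of TRH (10 nM final). Enhancement of the Gq-mediated intracellular calcium response was scored.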
D1 antagonist = antagonists of human D1 dopamine receptor; P21728; HEK293 TREx D1 cells, calcium flux, dopamine EC80; hits give low values; activity change, negative = inhibition, % at 10 µM; 360,000 tested, 3.2% active; AID 504652; in the data active = activity change below about -30%; also: % is scaled to controls: 0 for no effect and ±100 for the full control effect
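After overnight tetracycline induction at 30 C, force-coupled D1 HEK293 cells took up a no-wash calcium dye at room temperature. Compounds were added and monitored 180 s, and the response to EC80 dopamine was then recorded.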
D1 potentiator = enhances dopamine response at the human D1 receptor; potentiation, % at 10 µM; P21728; HEK293 TREx D1 cells, calcium flux, dopamine EC20 potentiation; 360,000 tested, 0.036% active; in the data active = potentiation above about 30%; also: 0% is about no effect
Numbers without * were called inactive; / = not tested or not shown. Rule as the data show it, unless noted: active = activation above about 30%; inactive = the rest.

SMILES | D1 ag | TRHR ag | TRHR PAM | D1 antagonist | D1 potentiator
CC(=O)Nc1nonc1-c1nnc(SCC(=O)Nc2cccc(F)c2)n1-c1ccccc1 | 0.4 | -0.3 | -0.9 | -9.4 | -0.3
O=C(Nc1cccc(Cl)c1Cl)c1ccc2c(c1)N(Cc1cccc(Cl)c1)C(=O)c1ccccc1S2(=O)=O | 13.0 | -1.6 | 2.8 | -10.4 | -3.6
N=C(N)Cc1ccccc1Sc1ccccc1 | 5.1 | 1.5 | -7.3 | -49.2* | -8.3
COc1ccc(OC)c(CN(CCN2CCOCC2)C(=O)Nc2cccc(Cl)c2)c1 | 2.3 | 0.6 | -1.3 | -31.2* | -0.3
C=C1CCC2[C@](C)(CO)[C@H](O)CC[C@@]2(C)[C@@H]1/C=C/C1=CCOC1=O (some centres not stated) | 2.5 | 1.1 | -0.7 | -65.8* | -6.0
CCOc1ccc(CCNC(=O)Cn2nnc(-c3ccc(C(F)(F)F)cc3)n2)cc1OCC | -0.8 | 0.3 | -3.5 | 4.1 | -5.0
Cc1nc(SCCOc2ccc(F)cc2)c2ccccc2n1 | 33.6* | 0.3 | 2.4 | 3.2 | -11.1
CCC1=C(OC(=O)N(CC)CC)N2C(=O)OC(=NCC(=O)OC)[C@]2(C)[C@H]2C1=CC[C@H]1C(=O)N(CC)C(=O)[C@H]12 | 3.1 | 0.2 | -4.0 | 40.0 | 0.8
CN1CCN(Cc2c(O)ccc3cc(-c4ccccn4)c(=O)oc23)CC1 | 43.8* | 1.1 | -1.0 | -31.5* | 3.0
Cc1cccc(C)c1NC(=O)Cn1nnc(S(=O)(=O)c2ccccc2)c1N | 2.4 | 0.4 | -1.3 | -1.5 | 1.1
N=c1oc2ccc(Br)cc2cc1C(=O)NCc1ccccc1 | 8.7 | 0.7 | -1.5 | -5.1 | 4.7
CCS(=O)(=O)c1oc(-c2ccc(F)cc2)nc1S(=O)(=O)c1ccc(Br)cc1 | 8.0 | 1.2 | 1.7 | 2.7 | -2.8
N#Cc1c2ccc(O)cc2n2ccccc12 | 57.6* | 24.8 | -13.8 | -3.1 | -5.0
Cc1ccc(C=Nc2ccccc2C(N)=O)cc1 | 60.3* | -0.4 | -7.9 | -34.7* | -7.9
COC(=O)C1=NN(c2ccc(Cl)cc2)C2C(=O)N(c3ccccc3OC)C(=O)C12 (configuration not stated) | 0.7 | 0.3 | 1.0 | 2.6 | -3.0
COc1ccc(S(=O)(=O)Nc2cccc3cccnc23)c([N+](=O)[O-])c1 | 4.3 | 1.3 | -4.2 | -28.2 | -2.4
CCCc1cc(F)c(S(=O)(=O)N2CCN(S(=O)(=O)c3ccc4c(c3)OCCO4)CC2)cc1F | 4.4 | 1.2 | 2.1 | 6.1 | 5.8
C=Cc1ccc(CN2C(=O)N(c3cccc(Cl)c3)S(=O)(=O)c3ccccc32)cc1 | 3.1 | 0.9 | -0.2 | -92.0* | -3.8
Cc1ccc(-c2nnc(SCc3ccccc3)o2)cc1 | 0.8 | -0.1 | 3.1 | -9.0 | -5.2
CSc1cccc(NC(=S)NCCCN2CCN(c3ccc(F)cc3)CC2)c1 | 10.6 | 0.9 | -8.2 | -76.2* | -4.7
CCOC(=O)C(NC(=O)Nc1ccc(F)cc1F)(Oc1ccc(F)cc1)C(F)(F)F (configuration not stated) | 1.8 | 0.7 | 6.0 | -85.2* | -0.1
CC(=O)OCCn1c2nc(=O)[nH]c(=O)c-2nc2cc(C)c(C)cc21 | 482.1* | 161.5* | 124.5* | 4.8 | 29.9
Cc1ccc(C)c(NC(=O)Cn2ncc3c(C)n(Cc4ccc(F)cc4)c(C)c3c2=O)c1 | 22.1 | 0.3 | -1.1 | -3.2 | 5.2
O=C(NCc1ccccc1)C(=O)NCC(c1ccc2c(c1)OCO2)N1CCOCC1 (configuration not stated) | -0.2 | -0.2 | -0.1 | -15.4 | -0.8
CCOC(=O)CNS(=O)(=O)c1ccc(S(=O)(=O)N2CCCC2)cc1 | 5.5 | 0.7 | 7.7 | -103.3* | -0.1
SMILES | D1 ag | TRHR ag | TRHR PAM | D1 antagonist | D1 potentiator
CCc1c(-c2ccccc2)nc2ccccc2c1C(=O)NCCc1ccccc1 | 3.1 | -0.4 | -2.5 | -6.6 | -0.9
CCCn1c(SC(C(=O)Nc2cc(C)ccc2OC)c2ccccc2)nc2ccccc2c1=O (configuration not stated) | 1.4 | 1.3 | 4.4 | -96.5* | 1.4
N#Cc1c(-c2ccc3c(c2)OCO3)csc1N | 4.1 | -0.1 | 0.4 | 1.7 | -8.1
CCCNC(=O)OC[C@H]1O[C@H](CCO/N=C/C[C@@H]2C=C[C@H](OC(C)=O)[C@@H](COC(C)=O)O2)C=C[C@@H]1Oc1ccc(OC)cc1 | 4.1 | -0.2 | 0.8 | -30.3* | -5.3
O=C(NC1CCCC1)C1CCN(C(=O)c2ccc(-c3ccccc3)cc2)CC1 | 4.8 | -1.1 | -4.8 | -37.9* | -2.5
O=C(NCCCN1CCN(c2ccccc2F)CC1)c1cc2c(s1)-c1ccccc1OC2 | 5.1 | 0.1 | -6.5 | -45.7* | -7.0
